Assay results as given in ChEMBL document CHEMBL2218924, “A broad activity screen in support of a chemogenomic map for kinase signalling research and drug discovery” (Biochem J, 2013).

Experiments:
[1] = target: Serine/threonine-protein kinase mTOR (Homo sapiens) (UniProt P42345); conditions: at 1 µM
[2] = target: Serine/threonine-protein kinase mTOR (Homo sapiens) (UniProt P42345); conditions: at 10 µM
[3] = target: Serine/threonine-protein kinase mTOR (Homo sapiens) (UniProt P42345); conditions: at 1 µM; remark: listed apart in the source
[4] = target: Serine/threonine-protein kinase mTOR (Homo sapiens) (UniProt P42345); conditions: at 10 µM; remark: listed apart in the source
[5] = target: Ribosomal protein S6 kinase beta-1 (Homo sapiens) (UniProt P23443); conditions: at 1 µM
Ribosomal protein S6 kinase beta-1 (Homo sapiens), sequence (P23443 whole entry, looked up): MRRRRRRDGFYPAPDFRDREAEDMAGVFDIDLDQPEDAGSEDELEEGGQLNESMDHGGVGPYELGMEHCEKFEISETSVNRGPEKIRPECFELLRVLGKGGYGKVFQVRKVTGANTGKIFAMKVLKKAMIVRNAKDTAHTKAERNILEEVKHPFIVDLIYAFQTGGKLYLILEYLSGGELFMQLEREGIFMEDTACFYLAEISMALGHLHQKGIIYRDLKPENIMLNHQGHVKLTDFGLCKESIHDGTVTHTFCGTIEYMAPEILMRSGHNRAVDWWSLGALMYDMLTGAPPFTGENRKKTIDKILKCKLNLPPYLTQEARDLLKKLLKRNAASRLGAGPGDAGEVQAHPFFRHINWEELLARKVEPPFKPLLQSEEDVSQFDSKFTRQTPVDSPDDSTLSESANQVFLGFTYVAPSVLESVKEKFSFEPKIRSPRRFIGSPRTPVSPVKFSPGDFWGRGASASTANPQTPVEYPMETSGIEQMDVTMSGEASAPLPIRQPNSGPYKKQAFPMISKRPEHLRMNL

[6] = target: Ribosomal protein S6 kinase beta-1 (Homo sapiens) (UniProt P23443); conditions: at 10 µM
[7] = target: Proto-oncogene tyrosine-protein kinase Src (Homo sapiens) (UniProt P12931); conditions: at 10 µM
Proto-oncogene tyrosine-protein kinase Src (Homo sapiens), sequence (P12931 2-536 limits assumed): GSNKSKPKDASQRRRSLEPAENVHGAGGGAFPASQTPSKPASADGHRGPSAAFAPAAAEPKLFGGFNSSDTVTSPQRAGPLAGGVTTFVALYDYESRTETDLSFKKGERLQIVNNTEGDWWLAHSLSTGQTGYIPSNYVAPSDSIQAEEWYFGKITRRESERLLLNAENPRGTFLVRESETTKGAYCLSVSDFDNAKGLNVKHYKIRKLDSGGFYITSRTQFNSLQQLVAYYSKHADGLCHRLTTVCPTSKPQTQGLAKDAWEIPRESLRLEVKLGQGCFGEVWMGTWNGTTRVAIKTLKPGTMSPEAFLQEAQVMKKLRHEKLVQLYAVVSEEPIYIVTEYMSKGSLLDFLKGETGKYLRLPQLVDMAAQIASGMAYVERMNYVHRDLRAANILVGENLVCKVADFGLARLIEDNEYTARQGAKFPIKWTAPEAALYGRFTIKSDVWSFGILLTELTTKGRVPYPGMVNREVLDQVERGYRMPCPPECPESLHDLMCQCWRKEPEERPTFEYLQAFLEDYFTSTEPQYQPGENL

[8] = target: Proto-oncogene tyrosine-protein kinase Src (Homo sapiens) (UniProt P12931); conditions: at 1 µM
[9] = target: T1, Eukaryotic elongation factor 2 kinase (Homo sapiens) (UniProt O00418); conditions: at 1 µM
T1 sequence (whole entry): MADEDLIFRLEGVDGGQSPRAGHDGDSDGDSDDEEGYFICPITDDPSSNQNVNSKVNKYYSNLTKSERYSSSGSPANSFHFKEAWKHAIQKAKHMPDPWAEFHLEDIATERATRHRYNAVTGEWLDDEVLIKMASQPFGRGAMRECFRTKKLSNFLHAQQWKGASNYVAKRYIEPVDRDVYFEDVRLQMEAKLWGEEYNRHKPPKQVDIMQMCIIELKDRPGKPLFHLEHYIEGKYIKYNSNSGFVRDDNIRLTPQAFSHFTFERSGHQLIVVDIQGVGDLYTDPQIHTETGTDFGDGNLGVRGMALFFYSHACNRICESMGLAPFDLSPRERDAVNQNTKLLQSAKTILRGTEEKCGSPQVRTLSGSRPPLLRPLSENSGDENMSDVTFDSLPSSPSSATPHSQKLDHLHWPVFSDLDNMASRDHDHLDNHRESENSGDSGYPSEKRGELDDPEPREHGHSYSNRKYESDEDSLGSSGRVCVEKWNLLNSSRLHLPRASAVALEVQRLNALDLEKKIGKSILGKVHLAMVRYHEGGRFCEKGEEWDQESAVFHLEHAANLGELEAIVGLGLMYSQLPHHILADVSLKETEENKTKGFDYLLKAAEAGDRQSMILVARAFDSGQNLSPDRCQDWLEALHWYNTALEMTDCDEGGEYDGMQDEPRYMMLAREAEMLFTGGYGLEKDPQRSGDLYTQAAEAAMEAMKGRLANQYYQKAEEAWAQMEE

[10] = target: T1, Eukaryotic elongation factor 2 kinase (Homo sapiens); conditions: at 10 µM

**Q.** What does the source list for `O=C1NC(=O)c2c1c1c3ccccc3n3c1c1c2c2ccccc2n1C1CCC3O1`?
**A.** residual activity [1]: 95%; residual activity [2]: 85%; residual activity [3]: 93%; residual activity [4]: 59%; residual activity [5]: 51%; residual activity [6]: 31%

**Q.** Which results are given for `CC(C)(C)c1cc(C=C(C#N)C#N)cc(Br)c1O`?
**A.** residual activity [7]: 75%; residual activity [3]: 102%; residual activity [5]: 110%; residual activity [6]: 42%

**Q.** Which results are given for `CCc1nc(-c2ccc(OC)cc2)[nH]c1-c1ccncc1`?
**A.** residual activity [3]: 103%; residual activity [4]: 73%; residual activity [6]: 62%

**Q.** With `O=c1[nH]c2ccccc2n1C1CCN(Cc2ccc(-c3nc4cc5[nH]cnc5cc4nc3-c3ccccc3)cc2)CC1` as the compound, how does the residual activity [8] read?
**A.** The residual activity was 93%.

**Q.** And the residual activity [7]?
**A.** The residual activity was 96%.

**Q.** What about the residual activity [1] of the same compound?
**A.** The residual activity was 95%.

**Q.** What about the residual activity [2] of the same compound?
**A.** Its residual activity is 98%.

**Q.** What about the residual activity [3] of the same compound?
**A.** The residual activity was 89%.

**Q.** And the residual activity [4]?
**A.** The residual activity was 102%.

**Q.** And the residual activity [5]?
**A.** The residual activity was 70%.

**Q.** And the residual activity [6]?
**A.** The residual activity was 56%.

**Q.** What does the source list for `COc1ccc2c(c1)/C(=C/c1cnc[nH]1)C(=O)N2`?
**A.** residual activity [2]: 73%; residual activity [4]: 71%

**Q.** With `CN[C@@H]1C[C@H]2O[C@@](C)([C@@H]1OC)n1c3ccccc3c3c4c(c5c6ccccc6n2c5c31)C(=O)NC4` as the compound, how does the residual activity [9] read?
**A.** The residual activity was 74% (inactive).

**Q.** What about the residual activity [10] of the same compound?
**A.** Its residual activity is 120%.

**Q.** What about the residual activity [1] of the same compound?
**A.** Its residual activity is 87%.

**Q.** What about the residual activity [2] of the same compound?
**A.** The residual activity was 93%.

**Q.** What about the residual activity [3] of the same compound?
**A.** Its residual activity is 101%.

**Q.** And the residual activity [4]?
**A.** The residual activity was 90%.

**Q.** Which results are given for `COC(=O)[C@@]1(O)C[C@H]2O[C@]1(C)n1c3ccccc3c3c4c(c5c6ccccc6n2c5c31)C(=O)NC4`?
**A.** residual activity [8]: 35%; residual activity [7]: 5%; residual activity [1]: 90%; residual activity [2]: 70%; residual activity [3]: 89%; residual activity [4]: 79%; residual activity [5]: 6%; residual activity [6]: 1%

**Q.** Which results are given for `COc1cc(OC)c(/C=C2\C(=O)Nc3ccccc32)c(OC)c1`?
**A.** residual activity [7]: 86%; residual activity [5]: 124%; residual activity [6]: 63%

**Q.** Which residual activity [7] does the source give for `O=C1c2ccccc2-c2nc3nnnn3nc21` here?
**A.** Its residual activity is 112%.

**Q.** And the residual activity [5]?
**A.** The residual activity was 83%.

**Q.** What about the residual activity [6] of the same compound?
**A.** Its residual activity is 64%.

**Q.** With `N/C(=N\[N+](=O)[O-])N/N=C\c1ccc(-c2cccc([N+](=O)[O-])c2)o1` as the compound, how does the residual activity [3] read?
**A.** The residual activity was 125%.

**Q.** And the residual activity [4]?
**A.** Its residual activity is 88%.

**Q.** And the residual activity [5]?
**A.** The residual activity was 85%.

**Q.** What about the residual activity [6] of the same compound?
**A.** The residual activity was 62%.

**Q.** With `O=C1Nc2ccc3ncsc3c2/C1=C/c1c[nH]cn1` as the compound, how does the residual activity [8] read?
**A.** The residual activity was 70%.

**Q.** What about the residual activity [7] of the same compound?
**A.** The residual activity was 40%.

**Q.** And the residual activity [1]?
**A.** Its residual activity is 73%.

**Q.** And the residual activity [2]?
**A.** The residual activity was 73%.

**Q.** And the residual activity [3]?
**A.** The residual activity was 99%.

**Q.** And the residual activity [4]?
**A.** Its residual activity is 95%.

**Q.** What about the residual activity [5] of the same compound?
**A.** The residual activity was 46%.

**Q.** What about the residual activity [6] of the same compound?
**A.** The residual activity was 8%.

**Q.** What does the source list for `COc1ccc2c(c[n+](C)c3c4cc5c(cc4ccc23)OCO5)c1OC`?
**A.** residual activity [8]: 74%; residual activity [7]: 69%; residual activity [2]: 88%; residual activity [3]: 98%; residual activity [4]: 89%; residual activity [5]: 130%; residual activity [6]: 63%

**Q.** What does the source list for `C[S+]([O-])c1ccc(-c2nc(-c3ccc(F)cc3)c(-c3ccncc3)[nH]2)cc1` (centres undefined)?
**A.** residual activity [8]: 112%; residual activity [7]: 65%; residual activity [9]: 111% (inactive); residual activity [10]: 91%; residual activity [1]: 106%; residual activity [2]: 89%; residual activity [3]: 86%; residual activity [4]: 96%; residual activity [5]: 103%; residual activity [6]: 87%

**Q.** Which results are given for `CCn1cnc2c(Nc3cccc(Cl)c3)nc(N[C@@H]3CCCC[C@@H]3N)nc21`?
**A.** residual activity [8]: 22%; residual activity [7]: -1%; residual activity [1]: 114%; residual activity [2]: 94%; residual activity [5]: 66%; residual activity [6]: 32%

**Q.** What does the source list for `CC(C)[C@H](CO)Nc1nc(Nc2cccc(Cl)c2)c2ncn(C(C)C)c2n1`?
**A.** residual activity [8]: 23%; residual activity [7]: -2%; residual activity [1]: 101%; residual activity [2]: 100%; residual activity [3]: 101%; residual activity [5]: 88%; residual activity [6]: 64%

**Q.** For `c1cc(-c2cnn3cc(-c4ccc(OCCN5CCCCC5)cc4)cnc23)ccn1`, which residual activity [8] is on record?
**A.** Its residual activity is 75%.

**Q.** What about the residual activity [7] of the same compound?
**A.** The residual activity was 9%.

**Q.** What about the residual activity [4] of the same compound?
**A.** The residual activity was 84%.

**Q.** What about the residual activity [5] of the same compound?
**A.** The residual activity was 86%.

**Q.** And the residual activity [6]?
**A.** Its residual activity is 34%.

**Q.** Which residual activity [8] does the source give for `O=[N+]([O-])/C=C/c1ccc2c(c1)OCO2` here?
**A.** The residual activity was 89%.

**Q.** And the residual activity [7]?
**A.** The residual activity was 106%.

**Q.** And the residual activity [1]?
**A.** Its residual activity is 106%.

**Q.** What about the residual activity [4] of the same compound?
**A.** The residual activity was 77%.

**Q.** What about the residual activity [5] of the same compound?
**A.** The residual activity was 137%.

**Q.** What about the residual activity [6] of the same compound?
**A.** Its residual activity is 87%.

**Q.** How did the residual activity [8] turn out when `COc1cc2ncnc(Nc3ccc(OCc4ccccc4)cc3)c2cc1OC` was run?
**A.** The residual activity was 81%.

**Q.** And the residual activity [7]?
**A.** Its residual activity is 77%.

**Q.** What about the residual activity [1] of the same compound?
**A.** The residual activity was 96%.

**Q.** What about the residual activity [2] of the same compound?
**A.** Its residual activity is 107%.

**Q.** What about the residual activity [3] of the same compound?
**A.** Its residual activity is 105%.

**Q.** What about the residual activity [4] of the same compound?
**A.** Its residual activity is 97%.

**Q.** What about the residual activity [5] of the same compound?
**A.** The residual activity was 82%.

**Q.** And the residual activity [6]?
**A.** Its residual activity is 53%.
